# In the library only some 4.5% were active in any assay of this set; here they are far more common.
# EBNA-1 inh – blocks EBNA-1 binding to DNA | EBNA-1 DNA binding, fluorescence polarization | inhibition, % at 14.8 µM | 300,000 tested, 0.34% active | AID 1950; in the data active means inhibition above about 28%
# Rpn11 block – blocks the human proteasome subunit Rpn11; O00487; human 26S proteasome, Ub4-pepOG fluorescence polarization; 20S core pre-blocked with epoxomicin; inhibition, % at 20 µM; 360,000 tested, 0.59% active;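 active means inhibition at 20 µM, scaled to each plate's controls, above about 33%, limit read from the data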
# TPT1 inhibitor – C. albicans TPT1 enzyme inhibition. inhibition, % at 5 µM. recombinant caTPT1, FP RNA substrate dephosphorylation. 300,000 tested, 0.81% active;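 active means inhibition above the mean of all tested compounds plus 3 SD, set per screening campaign, cut at about 24% in these data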;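 further: plate controls were DMSO alone for no effect and ferristatin control at 100 nM for full effect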
# NR3A LBD binder – modulators (binders) of human NR3A ligand-binding domain | 340,000 tested, 2.5% active | AID 1259313 | Tm shift relative to glycine control, % at 25 µM | NR3A LBD differential scanning fluorimetry, Tm shift; 0% = protein alone, 100% = glycine-bound protein;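 active means melting temperature shift of at least 10% of the positive control shift, at one fixed dose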
# dFosB act – activators of mouse delta FosB homodimer | activation, % at 25 µM | 340,000 tested, 0.99% active | P13346 | purified delta FosB, TAMRA-CDK5 oligo fluorescence polarization; percent of positive-control signal above neutral wells;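 active means mean activation above about 17%, with every replicate also reaching it, limit read from the data, passing the limit was not always enough; inconclusive means only one of the two conditions met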
# Target sequence (P13346 whole entry, looked up): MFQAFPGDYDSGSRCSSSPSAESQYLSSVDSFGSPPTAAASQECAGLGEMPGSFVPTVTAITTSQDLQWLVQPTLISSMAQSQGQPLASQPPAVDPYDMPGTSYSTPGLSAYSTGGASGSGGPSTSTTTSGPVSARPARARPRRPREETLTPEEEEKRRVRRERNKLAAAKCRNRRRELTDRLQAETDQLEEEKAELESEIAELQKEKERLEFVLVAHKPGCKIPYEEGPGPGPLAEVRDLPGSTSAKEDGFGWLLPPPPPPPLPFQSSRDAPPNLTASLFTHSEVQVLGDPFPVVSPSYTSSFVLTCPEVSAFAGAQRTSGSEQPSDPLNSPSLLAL
# ZTA counter – blocks Epstein-Barr virus ZTA, an EBNA-1 counter-screen; ZTA-DNA binding, fluorescence polarization; P03206; inhibition, % at 11 µM; AID 2234; 320,000 tested, 0.15% active; in the data active means inhibition above about 33%
# An asterisk follows results filed as active; u = inconclusive; x = no result given.
SMILES,EBNA-1 inh,Rpn11 block,TPT1 inhibitor,NR3A LBD binder,dFosB act,ZTA counter
CC(C#N)(NC(=O)CN1CCN(S(=O)(=O)c2ccc(Br)cc2Cl)CC1)C1CC1 (stereo unspecified),x,-4,x,10*,-3,14
Cc1cccc(C)c1NC(=O)CN1N=NC2C(=O)N(c3cccc(Cl)c3)C(=O)C21 (stereo unspecified),-2,3,5,18*,-4,5
c1ccn2cc(C34CC5CC(CC(C5)C3)C4)nc2c1,5,-2,1,-1,-6,1
Clc1nc(Oc2ccccc2)nc(-c2cn(-c3ccccc3)c3ccccc23)n1,-4,4,2,3,-7,-3
CCOc1ccccc1N(C(=O)c1ccco1)C(C(=O)NC1CCCC1)c1cccs1 (stereo unspecified),-7,-1,-1,0,-6,-4
Cc1cccc(-c2n[nH]c(S(C)(=O)=O)c2C#N)c1,4,5,-1,2,7,-11
O=C(CSc1nnnn1-c1ccc(F)cc1F)Nc1ccccc1F,-10,3,7,-2,3,4
COc1cc(S(=O)(=O)N(Cc2cccs2)CC2CCCO2)ccc1-n1cnnn1 (stereo unspecified),-15,2,0,0,-6,-19
Cc1ccc(-n2[nH]c(C)c(/C=N/Nc3ccc([N+](=O)[O-])cc3[N+](=O)[O-])c2=O)cc1C,8,3,0,20*,-4,-1
N/C(=N\OC(=O)c1cccc(Br)c1)c1ccc([N+](=O)[O-])cc1,1,0,0,14*,-2,-1
COc1cccc(NC(=O)C(NCC(C)(C)CN(C)C)c2ccccc2)c1 (stereo unspecified),-4,0,-5,2,-8,-1
Cc1ccc2nsnc2c1S(=O)(=O)NCCc1c(C)[nH]c2ccc(F)cc12,3,-5,-3,-8,-12,-3
COc1ccc(C(=O)N2CCCC(C(=O)N3CCN(c4ccccc4)CC3)C2)cc1 (stereo unspecified),2,5,-1,2,-7,-16
CCNC(=S)NNC(=O)c1cc(-c2cccc(OCC)c2)nc2ccccc12,7,1,-3,-7,4,2
COC(=O)CCC1(C(N)=O)CCC(=O)c2ccccc21 (stereo unspecified),x,-4,x,13*,-5,x
O=C(O)c1ccc(NS(=O)(=O)c2ccc(N3CCCC3)c([N+](=O)[O-])c2)cc1,-5,10,0,10*,-7,0
O=C1CC(SC(=Nc2ccccc2)Nc2ccccc2)C(=O)N1c1cccc(Cl)c1 (stereo unspecified),-6,6,-4,10*,-3,-1
CCN(CC)C(=O)c1[nH]cnc1C(=O)Nc1cccc(Cl)c1,x,4,x,-2,4,11
CN(C)CCCN(Cc1ccccc1)C(=S)Nc1cccc(C(F)(F)F)c1,0,-4,1,0,-8,-10
COc1ccc(NC(=O)/C=C/C(=O)O)c([N+](=O)[O-])c1,-2,0,-2,2,5,-14
CCN(C(=O)Cn1cnc2cc([N+](=O)[O-])ccc2c1=O)C1CCS(=O)(=O)C1 (stereo unspecified),-3,-6,-1,-2,1,-11
C#CCN(C[C@@H]1[C@@H](OC(=O)Nc2c(C)noc2C)[C@@H](OC(=O)Nc2c(C)noc2C)Cn2c(=O)n(CCCCCC)c(=O)n21)S(=O)(=O)c1ccc(C)cc1,x,14,x,x,x,x
CCOC(=O)Cn1cnc2c(nnn2Cc2ccc(Cl)cc2)c1=O,1,-2,1,0,-7,1
N#CCSc1nc(-c2ccccc2)c2cc(Cl)ccc2n1,20,2,1,18*,9,-1
O=C(OCc1cn([C@@H]2CN(CC3CCCCC3)[C@@H](c3ccccc3)C[C@H]2O)nn1)c1ccccc1,x,3,x,x,x,x
SMILES,EBNA-1 inh,Rpn11 block,TPT1 inhibitor,NR3A LBD binder,dFosB act,ZTA counter
O=C(OC[C@H]1O[C@@H](OC(=O)c2cc(O)c(O)c(OC(=O)c3cc(O)c(O)c(O)c3)c2)[C@H](OC(=O)c2cc(O)c(O)c(OC(=O)c3cc(O)c(O)c(O)c3)c2)[C@@H](OC(=O)c2cc(O)c(O)c(OC(=O)c3cc(O)c(O)c(O)c3)c2)[C@@H]1OC(=O)c1cc(O)c(O)c(OC(=O)c2cc(O)c(O)c(O)c2)c1)c1cc(O)c(O)c(OC(=O)c2cc(O)c(O)c(O)c2)c1,86*,x,-4,x,x,87*
O=C(OCc1csc(-c2ccccc2)n1)c1ccc(O)cc1,-9,0,1,20*,-7,5
COc1cc(C(=O)NC(C)c2cc(C)ccc2C)ccc1OCC(=O)N1CCOCC1 (stereo unspecified),x,7,x,1,0,-3
COC(=O)/C=C1\SC(=NC(=O)c2cccc([N+](=O)[O-])c2)NC1=O,10,3,0,13*,-8,0
Cc1cc(=O)oc2cc(OCCSCCN3CCCC3)ccc12,12,-1,-1,12*,x,8
CCOC(=O)Cn1c(COc2ccccc2OC)[n+](C)c2ccccc21,5,-1,-2,0,x,-4
CC(=O)N1CCN(c2ccc(NC(=O)c3ccc(Cl)c([N+](=O)[O-])c3)cc2)CC1,6,-3,-1,15*,-8,0
S=C(NCCN1CCOCC1)Nc1ccc(Cl)cc1Cl,7,-5,-2,12*,-5,-8
Cc1cccc2cc3c(N)c(C(=O)Nc4ccc(N5CCOCC5)cc4)sc3nc12,-3,23,19,14*,-11,-3
O=C(NCc1nnnn1-c1ccc(F)cc1)c1ccc(S(=O)(=O)N2CCOCC2)cc1,x,3,x,x,x,x
Cc1cc(C(=O)OC(C)C(=O)Nc2nc(-c3ccccc3)cs2)c(C)o1 (stereo unspecified),-7,4,1,-7,0,-10
CS/C(=C/[N+](=O)[O-])Nc1cccc2c1C(C)CC2(C)C (stereo unspecified),8,-11,0,-1,-5,16
CC(=O)OC[C@@H]1CN(Cc2ccccc2)C[C@H](n2cnc3c(N(C)C(C)C)ncnc32)O1,x,-6,x,x,x,x
COC(=O)CSc1nc2ccc(NC(=O)CSc3nnnn3Cc3ccccc3)cc2s1,22,1,2,-6,-5,13
Cc1cccc(C(=O)Nc2ccc(C(=O)/C=C/c3cccnc3)cc2)c1,6,8,-3,24*,-3,5
CCc1cccc(CC)c1NC(=O)C1SC(=Nc2ccccc2C)C(c2nc3ccccc3s2)=C1N (stereo unspecified),-20,x,1,19*,2,0
O=C(Cn1nnc(-c2ccccc2)n1)N/N=C/c1cc([N+](=O)[O-])c(Cl)cc1Cl,7,3,-2,16*,3,7
Clc1ccc2c(NCCNC3CCCCC3)ccnc2c1,x,-3,x,1,45*,x
CSc1ccccc1NC(=O)COC(=O)CCc1ccccc1,3,-2,-2,14*,-1,-14
Cc1cccc(NC(=O)c2cccc(NS(=O)(=O)c3ccc(Cl)cc3)c2)c1,-1,4,-1,12*,-21,-5
CCN1CCCC1CNC(=O)c1ccc2c(c1)NC(=O)/C(=C\c1ccc(OC)c(OC)c1)S2 (stereo unspecified),-13,-2,4,-2,44*,-7
O=C(CCOc1ccccc1)Nc1ccccc1F,-4,0,-3,1,-8,5

# Assay outcomes (PubChem BioAssay)
